In ChEMBL document CHEMBL3988442, “University of Dundee, Small-Polar-MMV Screening Library” (2021):

What follows are molecules tested against T1, Aspartate--tRNA(Asp/Asn) ligase (Mycobacterium tuberculosis (strain ATCC 25618 / H37Rv)) (UniProt P9WFW3) (assay: Assay for Asp RNA synthetase-1 from Mycobacterium tuberculosis). Conditions: 30 µM.
T1 sequence (whole entry): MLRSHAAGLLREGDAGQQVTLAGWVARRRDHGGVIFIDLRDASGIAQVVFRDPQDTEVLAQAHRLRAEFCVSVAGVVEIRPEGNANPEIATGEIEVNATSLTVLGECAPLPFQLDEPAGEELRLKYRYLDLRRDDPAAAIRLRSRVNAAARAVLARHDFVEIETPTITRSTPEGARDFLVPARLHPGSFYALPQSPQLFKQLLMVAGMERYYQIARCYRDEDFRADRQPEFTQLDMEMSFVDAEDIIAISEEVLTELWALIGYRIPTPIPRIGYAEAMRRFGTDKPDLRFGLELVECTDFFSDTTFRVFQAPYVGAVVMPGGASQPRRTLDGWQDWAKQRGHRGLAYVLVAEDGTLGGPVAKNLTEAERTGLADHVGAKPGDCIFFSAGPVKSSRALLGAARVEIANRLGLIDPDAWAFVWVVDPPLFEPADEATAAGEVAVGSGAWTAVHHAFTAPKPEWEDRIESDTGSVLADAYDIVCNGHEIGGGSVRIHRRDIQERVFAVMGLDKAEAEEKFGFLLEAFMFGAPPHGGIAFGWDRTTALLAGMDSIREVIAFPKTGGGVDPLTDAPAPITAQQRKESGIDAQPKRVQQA
Format: functional
Parameters: scale not given: in the data most compounds retested in dose-response had high values

SMILES | Percent Effect [%]
Cc1cc(C)n(CC2CCCN2CC(=O)N(C)Cc2cnn(C)c2)n1 (stereo unspecified) | -0.211
Cc1ccc(CC2CCCN2CC(=O)NCc2ccccn2)cc1 (stereo unspecified) | 0.629
COc1ccccc1CC(=O)NS(=O)(=O)c1ccc(C(N)=O)cc1 | 1.21
O=C(CCc1nc2cccnc2[nH]1)NCc1ccc2c(c1)OCO2 | 0.0581
CCn1ncnc1C(NC(=O)CC1CCN(C(C)C)CC1)C1CC1 (stereo unspecified) | 1.82
O=C(c1ccn(-c2ccccc2Cl)n1)N1CCSCC1 | 1.45
Cc1ccccc1-c1noc(CN2CCn3c(nnc3C3CC3)C2)n1 | -0.7
O=C(c1ccc[nH]1)N1C[C@H](OCc2cccnc2)[C@H]2COC[C@H]21 | 2.69
CC(C)CCN1Cc2c(C(=O)O)ncn2-c2ccccc2S1(=O)=O | -0.474
Cc1ccc(N2CCCc3sc(C(=O)NCc4cccnc4)nc32)nn1 | -2.44
COc1c(CNC2CCN(C(=O)C3CC3)CC2)c(C(C)C)nn1C | 1.69
O=C(CN1C=Nc2ccccc2S1(=O)=O)NCCc1cccs1 | 0.225
Cc1noc(C)c1CN(C)C(=O)NC1CCN(C2CC2)CC1 | -2.46
CNC(=O)c1cccc(NC(=O)Cn2nc(-c3cccs3)oc2=O)c1 | -8.92
COCCCN(CCOC)C(=O)Nc1ccc(C)cc1C | 0.599
O=C(CCc1ccccc1)Nc1ncccc1OC(F)F | -3.26
CN(C)C(=O)c1ccc2c(c1)N(C)C(CC(=O)NC(C)(C)CO)CO2 (stereo unspecified) | 1.87
CN(Cc1ccccc1)CC(O)Cn1cnc2c(cnn2C)c1=O (stereo unspecified) | -0.522
COCCN1CCC(CNC(=O)c2cc(C)cc(C)c2)C1 (stereo unspecified) | -2.92
O=C(NCCNc1ncccn1)C1CCN(C(=O)C2CC2)CC1 | 1.89
COCc1ncn2c1CN(C(=O)C1CC=CC1)CC2 | 1.48
